In PubChem BioAssay (NCI):
About 79,000 compounds went through this panel and 15% of them were active in at least one assay; those are over-represented in the sample as a whole. Active and inactive are the calls of the source. No stated cut-off is given here; in the data, active means growth inhibition above about 70%; inactive means the rest.

Columns and labels:
[1] = NCI Yeast Anticancer Drug Screen. Data for the wt2 strain (AID 169);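 further: 0% = growth of vehicle-treated yeast cultures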; conditions: S. cerevisiae wt2 strain growth inhibition, stronger effect = higher value
Method in brief: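 This strain belongs to a panel of yeast strains with defined genetic alterations in DNA damage repair or cell cycle control. Compounds are applied, and growth inhibition is measured against vehicle-treated cultures.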

[2] = NCI Yeast Anticancer Drug Screen. Data for the mlh1 strain (AID 171);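 further: 0% = growth of vehicle-treated control cultures of the same strain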; conditions: S. cerevisiae mlh1 strain growth inhibition, stronger effect = higher value
Method in brief: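 Growth of the mutant yeast strain after compound exposure, expressed as inhibition relative to vehicle-only controls.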

[3] = NCI Yeast Anticancer Drug Screen. Data for the sgs1 strain (AID 173);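 further: 0% = growth of vehicle-only control cultures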; conditions: S. cerevisiae sgs1 mutant, stronger effect = higher value
Method in brief: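 Growth of a yeast strain bearing a defined genetic alteration is measured after compound treatment. Inhibition is expressed relative to vehicle-only controls.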

[4] = NCI Yeast Anticancer Drug Screen. Data for the mlh1 rad18 strain (AID 175); conditions: S. cerevisiae mlh1 rad18 strain growth inhibition, stronger effect = higher value
Method in brief: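 Read-out is yeast growth inhibition, calculated against vehicle-only controls. The compound was applied to a strain engineered with DNA damage repair alterations.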

[5] = NCI Yeast Anticancer Drug Screen. Data for the rad18 strain (AID 177); conditions: S. cerevisiae rad18 mutant growth inhibition, stronger effect = higher value
Method in brief: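 Growth of the mutant yeast strain after compound exposure, normalised to vehicle-only cultures.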

[6] = NCI Yeast Anticancer Drug Screen. Data for the rad52 strain (AID 147);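 further: 0% = growth of vehicle-treated control cultures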; conditions: S. cerevisiae rad52 mutant growth inhibition, stronger effect = higher value
Method in brief: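 Compounds are applied to a genetically defined yeast strain lacking normal DNA damage repair, and inhibition of growth is expressed relative to cultures given vehicle only.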

[7] = NCI Yeast Anticancer Drug Screen. Data for the wt1 strain (AID 149);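 further: 0% = growth of vehicle-treated wt1 cultures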; conditions: S. cerevisiae wt1 strain (SPY 50644) growth inhibition, stronger effect = higher value
Method in brief: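 wt1 yeast, compound-treated; % growth inhibition vs vehicle control.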

[8] = NCI Yeast Anticancer Drug Screen. Data for the rad50EPP+ strain (AID 151);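 further: 0% = growth of vehicle-treated control cultures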; conditions: S. cerevisiae rad50 mutant strain, stronger effect = higher value
Method in brief: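 Compounds were applied to the rad50EPP+ yeast strain, which bears a defined DNA repair alteration, and growth inhibition was determined relative to vehicle-treated cultures.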

[9] = NCI Yeast Anticancer Drug Screen. Data for the mgt1 strain (AID 153); conditions: S. cerevisiae mgt1 mutant growth inhibition, stronger effect = higher value
Method in brief: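 Strain: mgt1 yeast, one of a set carrying defined DNA damage repair or cell cycle control alterations. Compound-treated growth compared with vehicle.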

[10] = NCI Yeast Anticancer Drug Screen. Data for the rad50 strain (AID 155);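 further: 0% = growth of vehicle-only cultures of the same strain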; conditions: S. cerevisiae rad50 strain growth inhibition, stronger effect = higher value
Method in brief: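 Genetically altered yeast (DNA repair pathway); compound treatment; growth inhibition vs vehicle ctrl.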

[11] = NCI Yeast Anticancer Drug Screen. Data for the mec2-1 strain (AID 157); conditions: S. cerevisiae mec2-1 strain, stronger effect = higher value
Method in brief: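 Strain: mec2-1 (DNA repair/cell cycle alteration). Compound exposure, then growth measured; inhibition expressed relative to vehicle.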

[12] = NCI Yeast Anticancer Drug Screen. Data for the rad14 strain (AID 159);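 further: 0% = growth of vehicle-treated control cultures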; conditions: S. cerevisiae rad14 strain growth inhibition, stronger effect = higher value
Method in brief: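 Test compounds were applied to a repair-deficient yeast strain. Its growth was then compared with that of cultures given vehicle alone, and inhibition was expressed relative to those controls.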

[13] = NCI Yeast Anticancer Drug Screen. Data for the sgs1 mgt1 strain (AID 161);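 further: 0% = growth of cultures given vehicle only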; conditions: S. cerevisiae sgs1 mgt1 strain, stronger effect = higher value
Method in brief: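 Inhibition of yeast growth, normalised to vehicle-treated controls, is reported for a strain bearing genetic alterations in DNA damage repair.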

[14] = NCI Yeast Anticancer Drug Screen. Data for the CLN2oe strain (AID 163);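 further: 0% = growth of vehicle-only control cultures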; conditions: S. cerevisiae CLN2oe strain, stronger effect = higher value
Method in brief: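 Growth of a genetically modified yeast strain is measured after compound exposure and compared with cultures given vehicle alone.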

[15] = NCI Yeast Anticancer Drug Screen. Data for the cln2 rad14 strain (AID 165);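 further: 0% = growth equal to vehicle treated cultures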; conditions: S. cerevisiae cln2 rad14 strain, stronger effect = higher value
Method in brief: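 Compounds are applied to the cln2 rad14 yeast strain, and growth is then compared with that of vehicle-treated cultures to give inhibition.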

[16] = NCI Yeast Anticancer Drug Screen. Data for the bub3 strain (AID 167); conditions: S. cerevisiae bub3 mutant strain, stronger effect = higher value
Method in brief: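 Yeast carrying a defined mutation is treated with each compound, and growth is compared with that of vehicle-exposed cells to give inhibition.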

[17] = at 5.0 µM (retest, dose inferred, filed as 0.5)
[18] = at 50.0 µM (retest, dose inferred, filed as 5.0)

Measured: growth inhibition

O=C(O)c1cc2ccccc2c2c1C(=O)c1ccccc1-2
inactive: [1]; at 1.2 µM -1% | [1]; at 3.7 µM 11% | [1]; at 11.0 µM 49% | [2]; at 1.2 µM 9% | [2]; at 3.7 µM 14% | [2]; at 11.0 µM 59% | [3]; at 1.2 µM 18% | [3]; at 3.7 µM 28% | [3]; at 11.0 µM 69% | [4]; [17] 22% | [5]; at 1.2 µM 5% | [5]; at 3.7 µM 12% | [5]; at 11.0 µM 43%
active: [1]; at 33.0 µM 96% | [1]; at 100.0 µM 95% | [2]; at 33.0 µM 95% | [2]; at 100.0 µM 95% | [3]; at 33.0 µM 95% | [3]; at 100.0 µM 96% | [4]; [18] 97% | [4]; at 50.0 µM 90% | [5]; at 33.0 µM 95% | [5]; at 100.0 µM 94%

CN(C)CCCCN1c2ccccc2Sc2ccc(N=[N+]=[N-])cc21
active: [6]; at 100.0 µM 99% | [7]; at 100.0 µM 99% | [8]; at 100.0 µM 80% | [9]; at 100.0 µM 99% | [10]; [17] 91% | [10]; [18] 99% | [10]; at 50.0 µM 84.2% | [10]; at 100.0 µM 98% | [11]; [18] 99% | [11]; at 50.0 µM 79.2% | [11]; at 100.0 µM 99% | [12]; at 100.0 µM 99% | [13]; [18] 99% | [13]; at 50.0 µM 90.5% | [14]; at 100.0 µM 98% | [15]; [18] 99% | [15]; at 50.0 µM 89.5% | [16]; [18] 98% | [16]; at 50.0 µM 72% | [16]; at 100.0 µM 98% | [1]; at 100.0 µM 99% | [2]; at 100.0 µM 99% | [3]; at 100.0 µM 99% | [4]; [18] 99% | [4]; at 50.0 µM 91.5% | [5]; at 100.0 µM 99%
inactive: [6]; at 1.2 µM 29% | [6]; at 3.7 µM 37% | [6]; at 11.0 µM 45% | [6]; at 33.0 µM 49% | [7]; at 1.2 µM 23% | [7]; at 3.7 µM 36% | [7]; at 11.0 µM 36% | [7]; at 33.0 µM 47% | [8]; at 1.2 µM 24% | [8]; at 3.7 µM 20% | [8]; at 11.0 µM 23% | [8]; at 33.0 µM 23% | [9]; at 1.2 µM 19% | [9]; at 3.7 µM 20% | [9]; at 11.0 µM 31% | [9]; at 33.0 µM 51% | [10]; at 1.2 µM 6% | [10]; at 3.7 µM 20% | [10]; at 11.0 µM 15% | [10]; at 33.0 µM 47% | [11]; at 1.2 µM 33% | [11]; at 3.7 µM 31% | [11]; [17] 33% | [11]; at 11.0 µM 36% | [11]; at 33.0 µM 42% | [12]; at 1.2 µM 0% | [12]; at 3.7 µM 8% | [12]; at 11.0 µM 19% | [12]; at 33.0 µM 55% | [13]; [17] -16% | [14]; at 1.2 µM 19% | [14]; at 3.7 µM 18% | [14]; at 11.0 µM 24% | [14]; at 33.0 µM 39% | [15]; [17] 8% | [16]; at 1.2 µM -8% | [16]; at 3.7 µM -10% | [16]; [17] 4% | [16]; at 11.0 µM -14% | [16]; at 33.0 µM 14% | [1]; at 1.2 µM -8% | [1]; at 3.7 µM -15% | [1]; at 11.0 µM -14% | [1]; at 33.0 µM 46% | [2]; at 1.2 µM 32% | [2]; at 3.7 µM 31% | [2]; at 11.0 µM 35% | [2]; at 33.0 µM 57% | [3]; at 1.2 µM 10% | [3]; at 3.7 µM 42% | [3]; at 11.0 µM 43% | [3]; at 33.0 µM 67% | [4]; [17] 23% | [5]; at 1.2 µM 10% | [5]; at 3.7 µM 14% | [5]; at 11.0 µM 24% | [5]; at 33.0 µM 57%

Cc1cc2c(cc1C)[n+]([O-])c(-c1nc3ccccc3s1)c(N)[n+]2[O-]
active: [6]; at 100.0 µM 88% | [8]; at 33.0 µM 82% | [8]; at 100.0 µM 97% | [9]; at 100.0 µM 94% | [10]; at 50.0 µM 87.8% | [10]; at 100.0 µM 93% | [11]; [18] 79% | [11]; at 50.0 µM 76% | [11]; at 100.0 µM 97% | [12]; at 100.0 µM 85% | [13]; [18] 89% | [13]; at 50.0 µM 80.6% | [15]; at 50.0 µM 81.5% | [16]; [18] 92% | [16]; at 50.0 µM 93.7% | [16]; at 100.0 µM 96% | [3]; at 100.0 µM 79% | [4]; [18] 90% | [4]; at 50.0 µM 94.9% | [5]; at 100.0 µM 91%
inactive: [6]; at 1.2 µM 2% | [6]; at 3.7 µM 10% | [6]; at 11.0 µM 20% | [6]; at 33.0 µM 35% | [7]; at 1.2 µM 10% | [7]; at 3.7 µM 13% | [7]; at 11.0 µM 17% | [7]; at 33.0 µM 20% | [7]; at 100.0 µM 25% | [8]; at 1.2 µM 1% | [8]; at 3.7 µM 15% | [8]; at 11.0 µM 44% | [9]; at 1.2 µM 11% | [9]; at 3.7 µM 18% | [9]; at 11.0 µM 23% | [9]; at 33.0 µM 40% | [10]; at 1.2 µM 0% | [10]; at 3.7 µM 10% | [10]; [17] 3% | [10]; at 11.0 µM 23% | [10]; at 33.0 µM 40% | [10]; [18] 58% | [11]; at 1.2 µM 11% | [11]; at 3.7 µM 21% | [11]; [17] 23% | [11]; at 11.0 µM 26% | [11]; at 33.0 µM 37% | [12]; at 1.2 µM 1% | [12]; at 3.7 µM 14% | [12]; at 11.0 µM 22% | [12]; at 33.0 µM 29% | [13]; [17] 28% | [14]; at 1.2 µM -1% | [14]; at 3.7 µM 5% | [14]; at 11.0 µM 18% | [14]; at 33.0 µM 10% | [14]; at 100.0 µM 25% | [15]; [17] 2% | [15]; [18] 41% | [16]; at 1.2 µM 11% | [16]; at 3.7 µM 32% | [16]; [17] 47% | [16]; at 11.0 µM 46% | [16]; at 33.0 µM 53% | [1]; at 1.2 µM 14% | [1]; at 3.7 µM 18% | [1]; at 11.0 µM 18% | [1]; at 33.0 µM 21% | [1]; at 100.0 µM 58% | [2]; at 1.2 µM 6% | [2]; at 3.7 µM 14% | [2]; at 11.0 µM 17% | [2]; at 33.0 µM 20% | [2]; at 100.0 µM 55% | [3]; at 1.2 µM 10% | [3]; at 3.7 µM 21% | [3]; at 11.0 µM 24% | [3]; at 33.0 µM 39% | [4]; [17] 33% | [5]; at 1.2 µM 4% | [5]; at 3.7 µM 20% | [5]; at 11.0 µM 36% | [5]; at 33.0 µM 63%
